Measurements: article PMC7862700, “An all-to-all approach to the identification of sequence-specific readers for epigenetic DNA modifications on cytosine”

Columns and labels:
Assay in all cases: DAPPL (digital affinity profiling via proximity ligation, sequencing); 10 mM Tris-HCl pH 7.5, 50 mM NaCl, 1 mM DTT, 4% glycerol, room temperature, 30 min; GST-TFs on glutathione beads, 16-mer random dsDNA library, 0.1% formaldehyde crosslink after washing; high values mean tight binding
FLI1 = biological target: T1, FLI1 (Homo sapiens, UniProt Q01543 1-452); conditions: protein: recombinant; tags: N-terminal GST; dsDNA, one strand shown
T1 sequence: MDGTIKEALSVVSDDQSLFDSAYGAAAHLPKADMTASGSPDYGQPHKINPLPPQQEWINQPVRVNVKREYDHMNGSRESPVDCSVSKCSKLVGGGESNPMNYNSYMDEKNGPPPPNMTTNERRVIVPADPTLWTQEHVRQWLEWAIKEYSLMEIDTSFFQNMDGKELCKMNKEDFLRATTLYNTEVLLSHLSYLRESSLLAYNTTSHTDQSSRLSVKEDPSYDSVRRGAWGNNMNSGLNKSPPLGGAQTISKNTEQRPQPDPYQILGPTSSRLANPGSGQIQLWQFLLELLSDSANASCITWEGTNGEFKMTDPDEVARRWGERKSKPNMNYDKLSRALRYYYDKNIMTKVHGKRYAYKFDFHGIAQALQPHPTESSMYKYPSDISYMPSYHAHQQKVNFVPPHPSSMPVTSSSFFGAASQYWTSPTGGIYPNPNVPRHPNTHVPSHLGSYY
Summary of the method: (§1)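 Pools of DNA-barcoded human transcription factors, expressed in yeast as GST fusions on glutathione beads and combined with a tag-only sample, were incubated with 200 nmole of a 16-mer random double-stranded DNA library. Incubation took 30 min at room temperature in Tris/NaCl/DTT/glycerol buffer and was followed by washing, 0.1% formaldehyde crosslinking, proximity ligation (BsaI/T4 ligase, 1 h, 37 °C), PCR amplification and sequencing on an Illumina NextSeq500. Binding signal is the ratio of a hexamer's read frequency for a factor to its frequency for the tag-only sample.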

ELK1 = biological target: T2, ELK1 (Homo sapiens, UniProt P19419 1-428); conditions: protein: recombinant; tags: N-terminal GST; dsDNA, one strand shown
T2 sequence: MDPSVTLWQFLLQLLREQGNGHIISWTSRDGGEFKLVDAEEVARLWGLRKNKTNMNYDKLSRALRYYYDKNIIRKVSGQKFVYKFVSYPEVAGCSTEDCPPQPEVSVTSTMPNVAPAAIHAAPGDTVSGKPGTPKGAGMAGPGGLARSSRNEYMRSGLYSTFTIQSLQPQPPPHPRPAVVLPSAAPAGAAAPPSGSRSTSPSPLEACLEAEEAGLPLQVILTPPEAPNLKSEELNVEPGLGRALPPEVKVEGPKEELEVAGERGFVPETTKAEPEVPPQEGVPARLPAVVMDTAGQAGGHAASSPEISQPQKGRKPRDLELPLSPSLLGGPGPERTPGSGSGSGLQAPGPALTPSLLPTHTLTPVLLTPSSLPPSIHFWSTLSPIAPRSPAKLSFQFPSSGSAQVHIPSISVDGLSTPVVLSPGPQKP
Summary of the method: as §1

GABPA = biological target: T3, GABPA (Homo sapiens, UniProt Q06546 1-454); conditions: protein: recombinant; tags: N-terminal GST; dsDNA, one strand shown
T3 sequence: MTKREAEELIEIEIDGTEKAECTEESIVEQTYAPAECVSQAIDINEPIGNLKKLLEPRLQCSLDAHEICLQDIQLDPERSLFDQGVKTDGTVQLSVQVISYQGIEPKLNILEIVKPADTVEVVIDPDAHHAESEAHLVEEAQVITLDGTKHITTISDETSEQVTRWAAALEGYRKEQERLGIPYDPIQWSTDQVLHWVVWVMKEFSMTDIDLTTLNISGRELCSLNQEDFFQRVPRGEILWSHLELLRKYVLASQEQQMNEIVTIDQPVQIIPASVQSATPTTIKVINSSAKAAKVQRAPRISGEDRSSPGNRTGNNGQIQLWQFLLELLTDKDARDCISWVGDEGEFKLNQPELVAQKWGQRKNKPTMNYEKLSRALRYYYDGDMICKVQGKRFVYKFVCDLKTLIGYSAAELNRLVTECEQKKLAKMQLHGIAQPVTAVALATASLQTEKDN
Summary of the method: as §1

ERG = biological target: T4, ERG (Homo sapiens, UniProt P11308 1-479); conditions: protein: recombinant; tags: N-terminal GST; dsDNA, one strand shown
T4 sequence: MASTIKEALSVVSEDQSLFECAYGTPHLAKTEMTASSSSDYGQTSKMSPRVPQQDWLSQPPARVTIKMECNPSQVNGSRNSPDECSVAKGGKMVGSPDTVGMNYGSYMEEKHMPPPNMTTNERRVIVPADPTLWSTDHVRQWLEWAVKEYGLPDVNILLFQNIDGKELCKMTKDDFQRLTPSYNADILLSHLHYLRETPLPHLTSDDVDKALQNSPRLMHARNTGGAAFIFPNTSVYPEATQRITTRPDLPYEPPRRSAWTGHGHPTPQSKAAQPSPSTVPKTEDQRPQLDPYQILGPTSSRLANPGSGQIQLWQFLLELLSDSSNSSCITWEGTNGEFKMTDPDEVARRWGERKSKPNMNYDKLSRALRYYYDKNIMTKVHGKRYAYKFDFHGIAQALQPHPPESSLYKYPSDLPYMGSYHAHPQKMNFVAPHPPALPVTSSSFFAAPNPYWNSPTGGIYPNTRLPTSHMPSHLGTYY
Summary of the method: as §1

ELF1 = ELF1 (Homo sapiens, UniProt P32519 1-619); conditions: protein: recombinant; tags: N-terminal GST; dsDNA, one strand shown
Sequence of ELF1 (P32519 whole entry): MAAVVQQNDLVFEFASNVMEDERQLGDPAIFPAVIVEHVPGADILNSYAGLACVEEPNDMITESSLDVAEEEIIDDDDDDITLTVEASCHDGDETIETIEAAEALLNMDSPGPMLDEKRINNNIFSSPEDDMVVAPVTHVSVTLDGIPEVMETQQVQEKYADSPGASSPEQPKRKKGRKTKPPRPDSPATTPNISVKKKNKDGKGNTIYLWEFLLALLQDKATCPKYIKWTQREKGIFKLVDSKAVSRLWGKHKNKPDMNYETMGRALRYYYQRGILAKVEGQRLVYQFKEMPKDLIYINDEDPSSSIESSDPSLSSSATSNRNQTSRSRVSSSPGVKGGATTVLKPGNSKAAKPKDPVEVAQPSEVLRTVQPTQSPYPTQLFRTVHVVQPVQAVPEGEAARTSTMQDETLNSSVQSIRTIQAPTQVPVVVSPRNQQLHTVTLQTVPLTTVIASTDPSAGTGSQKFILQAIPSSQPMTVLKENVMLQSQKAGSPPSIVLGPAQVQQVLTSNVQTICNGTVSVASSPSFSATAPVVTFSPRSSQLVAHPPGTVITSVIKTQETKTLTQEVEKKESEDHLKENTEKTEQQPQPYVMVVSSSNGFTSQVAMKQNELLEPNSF
Summary of the method: as §1

EHF = biological target: T5, EHF (Homo sapiens, UniProt Q9NZC4 1-300); conditions: protein: recombinant; tags: N-terminal GST; dsDNA, one strand shown
T5 sequence: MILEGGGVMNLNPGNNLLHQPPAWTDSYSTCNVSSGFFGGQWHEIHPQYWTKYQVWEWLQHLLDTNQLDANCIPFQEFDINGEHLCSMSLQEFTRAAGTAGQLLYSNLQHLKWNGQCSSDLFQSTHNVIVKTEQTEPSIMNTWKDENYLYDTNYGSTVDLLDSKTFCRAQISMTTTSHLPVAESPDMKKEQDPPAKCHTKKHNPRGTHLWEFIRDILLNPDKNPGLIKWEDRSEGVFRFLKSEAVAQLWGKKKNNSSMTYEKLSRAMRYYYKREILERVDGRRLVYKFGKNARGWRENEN
Summary of the method: as §1

SPI1 = SPI1 (Homo sapiens, UniProt P17947 1-270); conditions: protein: recombinant; tags: N-terminal GST; dsDNA, one strand shown
Summary of the method: as §1

SPIB = SPIB (Homo sapiens, UniProt Q01892 1-262); conditions: protein: recombinant; tags: N-terminal GST; dsDNA, one strand shown
Sequence of SPIB (Q01892 whole entry): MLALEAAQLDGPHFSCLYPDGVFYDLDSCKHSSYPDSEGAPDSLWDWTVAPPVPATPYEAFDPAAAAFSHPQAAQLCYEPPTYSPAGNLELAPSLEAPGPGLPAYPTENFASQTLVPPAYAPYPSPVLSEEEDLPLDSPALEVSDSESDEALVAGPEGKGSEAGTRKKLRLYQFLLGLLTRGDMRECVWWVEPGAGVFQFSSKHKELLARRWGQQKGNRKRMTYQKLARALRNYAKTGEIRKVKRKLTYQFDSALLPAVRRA
Summary of the method: as §1

ELK3 = biological target: T6, ELK3 (Homo sapiens, UniProt P41970 1-407); conditions: protein: recombinant; tags: N-terminal GST; dsDNA, one strand shown
T6 sequence: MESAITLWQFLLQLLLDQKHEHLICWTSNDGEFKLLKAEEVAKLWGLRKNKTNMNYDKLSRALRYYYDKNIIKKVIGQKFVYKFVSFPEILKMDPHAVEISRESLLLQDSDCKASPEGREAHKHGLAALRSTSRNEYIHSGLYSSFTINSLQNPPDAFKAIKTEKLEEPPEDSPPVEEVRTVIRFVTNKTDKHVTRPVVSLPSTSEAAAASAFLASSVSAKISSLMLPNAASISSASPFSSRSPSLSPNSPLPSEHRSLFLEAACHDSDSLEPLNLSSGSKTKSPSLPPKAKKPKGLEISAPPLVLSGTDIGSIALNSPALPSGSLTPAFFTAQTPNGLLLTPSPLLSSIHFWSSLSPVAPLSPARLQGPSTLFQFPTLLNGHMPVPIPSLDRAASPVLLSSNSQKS
Summary of the method: as §1

FEV = biological target: T7, FEV (Homo sapiens, UniProt Q99581 1-238); conditions: protein: recombinant; tags: N-terminal GST; dsDNA, one strand shown
T7 sequence: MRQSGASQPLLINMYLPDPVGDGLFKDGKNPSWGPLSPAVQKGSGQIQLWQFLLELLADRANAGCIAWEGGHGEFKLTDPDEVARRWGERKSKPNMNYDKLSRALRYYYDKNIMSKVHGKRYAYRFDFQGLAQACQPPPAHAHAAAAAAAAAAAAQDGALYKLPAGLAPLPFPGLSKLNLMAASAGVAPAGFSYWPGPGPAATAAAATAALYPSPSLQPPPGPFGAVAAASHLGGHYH
Summary of the method: as §1

ETV5 = ETV5 (Homo sapiens, UniProt P41161 1-510); conditions: protein: recombinant; tags: N-terminal GST; dsDNA, one strand shown
Sequence of ETV5 (P41161 whole entry): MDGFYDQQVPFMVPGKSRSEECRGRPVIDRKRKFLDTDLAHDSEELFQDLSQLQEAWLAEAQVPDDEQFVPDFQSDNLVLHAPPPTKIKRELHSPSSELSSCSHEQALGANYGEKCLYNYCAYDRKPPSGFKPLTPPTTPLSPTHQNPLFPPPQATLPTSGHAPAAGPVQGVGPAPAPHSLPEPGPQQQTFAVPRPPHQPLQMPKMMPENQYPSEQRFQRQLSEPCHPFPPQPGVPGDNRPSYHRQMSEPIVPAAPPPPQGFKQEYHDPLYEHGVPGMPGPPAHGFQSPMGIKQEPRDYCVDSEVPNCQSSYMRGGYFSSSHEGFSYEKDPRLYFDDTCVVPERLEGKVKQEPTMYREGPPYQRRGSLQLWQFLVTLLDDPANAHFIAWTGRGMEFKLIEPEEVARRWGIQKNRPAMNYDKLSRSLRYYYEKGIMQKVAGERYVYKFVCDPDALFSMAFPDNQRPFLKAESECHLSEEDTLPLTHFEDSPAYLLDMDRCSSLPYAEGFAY
Summary of the method: as §1

HSF1 = HSF1 (Homo sapiens, UniProt Q00613 1-529); conditions: protein: recombinant; tags: N-terminal GST; chain copies: 3; dsDNA, one strand shown
Sequence of HSF1 (Q00613 whole entry): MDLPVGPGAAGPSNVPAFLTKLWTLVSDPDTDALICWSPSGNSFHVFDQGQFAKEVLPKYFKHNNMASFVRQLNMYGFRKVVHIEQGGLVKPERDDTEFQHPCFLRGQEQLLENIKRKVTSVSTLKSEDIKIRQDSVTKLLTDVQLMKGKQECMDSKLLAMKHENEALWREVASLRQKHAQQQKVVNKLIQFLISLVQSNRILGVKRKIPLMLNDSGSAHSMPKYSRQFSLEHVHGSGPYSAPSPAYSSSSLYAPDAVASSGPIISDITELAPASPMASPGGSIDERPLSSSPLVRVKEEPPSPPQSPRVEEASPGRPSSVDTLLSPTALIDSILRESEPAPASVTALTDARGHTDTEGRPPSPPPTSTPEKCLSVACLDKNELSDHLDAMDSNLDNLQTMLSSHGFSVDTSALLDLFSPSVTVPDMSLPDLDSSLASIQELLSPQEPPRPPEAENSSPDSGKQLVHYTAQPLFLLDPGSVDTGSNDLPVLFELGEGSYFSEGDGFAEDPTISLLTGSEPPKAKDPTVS
Summary of the method: as §1

SPIC = biological target: T8, SPIC (Homo sapiens, UniProt Q8N5J4 1-248); conditions: protein: recombinant; tags: N-terminal GST; dsDNA, one strand shown
T8 sequence: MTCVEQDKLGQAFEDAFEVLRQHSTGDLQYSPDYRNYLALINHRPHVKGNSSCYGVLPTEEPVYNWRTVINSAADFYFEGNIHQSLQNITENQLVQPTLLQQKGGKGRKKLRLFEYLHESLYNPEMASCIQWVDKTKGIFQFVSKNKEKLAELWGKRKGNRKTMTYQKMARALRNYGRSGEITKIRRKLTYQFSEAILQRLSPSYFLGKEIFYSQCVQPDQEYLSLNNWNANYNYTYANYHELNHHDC
Summary of the method: as §1

ELF4 = ELF4 (Homo sapiens, UniProt Q99607 1-663); conditions: protein: recombinant; tags: N-terminal GST; dsDNA, one strand shown
Sequence of ELF4 (Q99607 whole entry): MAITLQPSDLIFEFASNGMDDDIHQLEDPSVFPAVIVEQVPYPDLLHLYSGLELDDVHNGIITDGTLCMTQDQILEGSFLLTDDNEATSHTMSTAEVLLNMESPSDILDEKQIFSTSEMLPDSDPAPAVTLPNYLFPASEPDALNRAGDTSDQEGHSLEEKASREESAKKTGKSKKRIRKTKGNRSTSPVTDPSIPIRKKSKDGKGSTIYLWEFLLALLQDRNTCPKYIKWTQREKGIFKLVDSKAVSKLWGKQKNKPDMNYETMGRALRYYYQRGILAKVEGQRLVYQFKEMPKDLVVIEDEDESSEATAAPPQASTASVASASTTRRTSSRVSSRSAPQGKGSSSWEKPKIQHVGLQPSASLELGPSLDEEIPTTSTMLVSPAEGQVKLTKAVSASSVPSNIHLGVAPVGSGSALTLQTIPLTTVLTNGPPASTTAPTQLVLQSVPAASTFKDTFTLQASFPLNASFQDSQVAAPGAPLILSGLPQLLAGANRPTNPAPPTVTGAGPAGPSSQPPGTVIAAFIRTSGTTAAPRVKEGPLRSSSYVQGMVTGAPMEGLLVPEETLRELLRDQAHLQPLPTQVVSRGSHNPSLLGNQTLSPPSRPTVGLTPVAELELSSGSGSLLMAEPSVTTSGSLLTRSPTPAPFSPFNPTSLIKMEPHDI
Summary of the method: as §1

ELK4 = biological target: T9, ELK4 (Homo sapiens, UniProt P28324-2 1-405); conditions: protein: recombinant; tags: N-terminal GST; dsDNA, one strand shown
T9 sequence: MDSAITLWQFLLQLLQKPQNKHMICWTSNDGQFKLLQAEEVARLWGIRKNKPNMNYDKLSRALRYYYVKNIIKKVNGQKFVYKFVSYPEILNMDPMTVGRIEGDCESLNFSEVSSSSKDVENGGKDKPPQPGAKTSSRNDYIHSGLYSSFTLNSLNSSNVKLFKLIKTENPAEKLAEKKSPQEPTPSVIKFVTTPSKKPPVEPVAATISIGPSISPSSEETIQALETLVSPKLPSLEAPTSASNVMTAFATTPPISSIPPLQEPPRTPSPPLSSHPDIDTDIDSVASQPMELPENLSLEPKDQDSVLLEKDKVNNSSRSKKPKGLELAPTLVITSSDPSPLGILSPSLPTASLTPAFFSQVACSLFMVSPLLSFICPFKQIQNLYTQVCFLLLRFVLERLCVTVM
Summary of the method: as §1

ETV2 = biological target: T10, ETV2 (Homo sapiens, UniProt O00321 1-342); conditions: protein: recombinant; tags: N-terminal GST; dsDNA, one strand shown
T10 sequence: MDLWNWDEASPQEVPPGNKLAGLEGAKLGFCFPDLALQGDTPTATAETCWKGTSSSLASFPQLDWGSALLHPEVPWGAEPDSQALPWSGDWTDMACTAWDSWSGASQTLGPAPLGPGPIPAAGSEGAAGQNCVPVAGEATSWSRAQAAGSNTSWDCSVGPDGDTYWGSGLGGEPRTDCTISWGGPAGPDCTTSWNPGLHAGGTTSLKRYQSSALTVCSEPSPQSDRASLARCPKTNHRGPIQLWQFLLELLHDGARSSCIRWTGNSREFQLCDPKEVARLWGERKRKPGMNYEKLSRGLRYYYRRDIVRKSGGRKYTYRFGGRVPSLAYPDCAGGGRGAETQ
Summary of the method: as §1

ELF3 = biological target: T11, ELF3 (Homo sapiens, UniProt P78545 1-371); conditions: protein: recombinant; tags: N-terminal GST; dsDNA, one strand shown
T11 sequence: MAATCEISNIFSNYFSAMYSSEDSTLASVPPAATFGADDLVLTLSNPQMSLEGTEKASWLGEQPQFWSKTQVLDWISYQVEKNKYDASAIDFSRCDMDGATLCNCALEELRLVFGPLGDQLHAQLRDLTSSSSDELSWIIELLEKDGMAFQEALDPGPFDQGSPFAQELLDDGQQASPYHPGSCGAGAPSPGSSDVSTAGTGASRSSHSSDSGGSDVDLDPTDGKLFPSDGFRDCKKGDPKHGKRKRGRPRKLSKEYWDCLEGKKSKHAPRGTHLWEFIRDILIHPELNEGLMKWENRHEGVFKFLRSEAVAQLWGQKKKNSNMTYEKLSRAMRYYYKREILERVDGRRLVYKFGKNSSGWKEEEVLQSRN
Summary of the method: as §1

CRX = CRX (Homo sapiens, UniProt O43186 1-299); conditions: protein: recombinant; tags: N-terminal GST; dsDNA, one strand shown
Sequence of CRX (O43186 whole entry): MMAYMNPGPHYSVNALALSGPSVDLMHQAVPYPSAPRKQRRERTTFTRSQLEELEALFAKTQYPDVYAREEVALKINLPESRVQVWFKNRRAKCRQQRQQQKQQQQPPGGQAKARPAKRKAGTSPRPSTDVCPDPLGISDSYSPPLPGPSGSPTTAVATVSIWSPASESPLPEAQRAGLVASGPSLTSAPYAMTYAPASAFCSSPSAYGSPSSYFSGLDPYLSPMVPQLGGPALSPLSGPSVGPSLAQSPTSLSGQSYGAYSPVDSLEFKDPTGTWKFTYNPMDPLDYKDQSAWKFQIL
Summary of the method: as §1

ETV1 = ETV1 (Homo sapiens, UniProt P50549 1-477); conditions: protein: recombinant; tags: N-terminal GST; dsDNA, one strand shown
Sequence of ETV1 (P50549 whole entry): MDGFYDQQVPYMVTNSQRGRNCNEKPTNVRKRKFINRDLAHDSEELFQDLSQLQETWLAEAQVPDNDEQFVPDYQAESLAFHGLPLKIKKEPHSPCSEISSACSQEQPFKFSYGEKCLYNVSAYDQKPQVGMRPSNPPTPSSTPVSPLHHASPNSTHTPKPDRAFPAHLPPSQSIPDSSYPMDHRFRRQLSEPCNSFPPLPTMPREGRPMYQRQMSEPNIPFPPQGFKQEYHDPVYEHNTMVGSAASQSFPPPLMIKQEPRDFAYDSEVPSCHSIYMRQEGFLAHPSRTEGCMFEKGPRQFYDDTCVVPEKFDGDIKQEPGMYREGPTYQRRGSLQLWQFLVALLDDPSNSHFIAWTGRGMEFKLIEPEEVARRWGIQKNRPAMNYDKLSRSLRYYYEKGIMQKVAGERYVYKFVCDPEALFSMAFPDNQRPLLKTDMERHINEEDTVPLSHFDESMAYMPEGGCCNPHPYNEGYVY
Summary of the method: as §1

## TACTCA
FLI1
  binding signal: 1.14 fold enrichment (6-mer frequency, TF over GST control)
ELK1
  binding signal: 1.24 fold enrichment (6-mer frequency, TF over GST control)
GABPA
  binding signal: 1.2 fold enrichment (6-mer frequency, TF over GST control)
ERG
  binding signal: 1.19 fold enrichment (6-mer frequency, TF over GST control)
ELF1
  binding signal: 1.19 fold enrichment (6-mer frequency, TF over GST control)
EHF
  binding signal: 1.3 fold enrichment (6-mer frequency, TF over GST control)
SPI1
  binding signal: 1.14 fold enrichment (6-mer frequency, TF over GST control)
SPIB
  binding signal: 1.36 fold enrichment (6-mer frequency, TF over GST control)
ELK3
  binding signal: 1.2 fold enrichment (6-mer frequency, TF over GST control)
FEV
  binding signal: 1.24 fold enrichment (6-mer frequency, TF over GST control)
ETV5
  binding signal: 1.17 fold enrichment (6-mer frequency, TF over GST control)
HSF1
  binding signal: 1.12 fold enrichment (6-mer frequency, TF over GST control)
SPIC
  binding signal: 1.19 fold enrichment (6-mer frequency, TF over GST control)
ELF4
  binding signal: 1.23 fold enrichment (6-mer frequency, TF over GST control)
ELK4
  binding signal: 1.13 fold enrichment (6-mer frequency, TF over GST control)
ETV2
  binding signal: 1.17 fold enrichment (6-mer frequency, TF over GST control)
ELF3
  binding signal: 1.22 fold enrichment (6-mer frequency, TF over GST control)
CRX
  binding signal: 1.26 fold enrichment (6-mer frequency, TF over GST control)
ETV1
  binding signal: 1.19 fold enrichment (6-mer frequency, TF over GST control)
